Bioassay records from PubChem.
SRC3 inh: SRC3 coactivator transcriptional activity inhibitors, primary screen, cell-based, luminescence; Nuclear receptor coactivator 3 (Homo sapiens), Q9Y6Q9; HEK293 GAL4-SRC3 luciferase reporter; inhibition, % at 3.6 µM; actives 0.17% (n = 360,000); AID 588352, 2011;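 active = inhibition above a per-campaign cutoff, the mean of all compounds plus 3 SD, cut at about 60% in these data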;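 also: 0% = DMSO-treated cells and 100% = gossypol-treated cells at 36 µM; higher means less SRC3-driven luciferase light from the GAL4 reporter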
Target sequence (Q9Y6Q9 whole entry, looked up, the tested form may be a part): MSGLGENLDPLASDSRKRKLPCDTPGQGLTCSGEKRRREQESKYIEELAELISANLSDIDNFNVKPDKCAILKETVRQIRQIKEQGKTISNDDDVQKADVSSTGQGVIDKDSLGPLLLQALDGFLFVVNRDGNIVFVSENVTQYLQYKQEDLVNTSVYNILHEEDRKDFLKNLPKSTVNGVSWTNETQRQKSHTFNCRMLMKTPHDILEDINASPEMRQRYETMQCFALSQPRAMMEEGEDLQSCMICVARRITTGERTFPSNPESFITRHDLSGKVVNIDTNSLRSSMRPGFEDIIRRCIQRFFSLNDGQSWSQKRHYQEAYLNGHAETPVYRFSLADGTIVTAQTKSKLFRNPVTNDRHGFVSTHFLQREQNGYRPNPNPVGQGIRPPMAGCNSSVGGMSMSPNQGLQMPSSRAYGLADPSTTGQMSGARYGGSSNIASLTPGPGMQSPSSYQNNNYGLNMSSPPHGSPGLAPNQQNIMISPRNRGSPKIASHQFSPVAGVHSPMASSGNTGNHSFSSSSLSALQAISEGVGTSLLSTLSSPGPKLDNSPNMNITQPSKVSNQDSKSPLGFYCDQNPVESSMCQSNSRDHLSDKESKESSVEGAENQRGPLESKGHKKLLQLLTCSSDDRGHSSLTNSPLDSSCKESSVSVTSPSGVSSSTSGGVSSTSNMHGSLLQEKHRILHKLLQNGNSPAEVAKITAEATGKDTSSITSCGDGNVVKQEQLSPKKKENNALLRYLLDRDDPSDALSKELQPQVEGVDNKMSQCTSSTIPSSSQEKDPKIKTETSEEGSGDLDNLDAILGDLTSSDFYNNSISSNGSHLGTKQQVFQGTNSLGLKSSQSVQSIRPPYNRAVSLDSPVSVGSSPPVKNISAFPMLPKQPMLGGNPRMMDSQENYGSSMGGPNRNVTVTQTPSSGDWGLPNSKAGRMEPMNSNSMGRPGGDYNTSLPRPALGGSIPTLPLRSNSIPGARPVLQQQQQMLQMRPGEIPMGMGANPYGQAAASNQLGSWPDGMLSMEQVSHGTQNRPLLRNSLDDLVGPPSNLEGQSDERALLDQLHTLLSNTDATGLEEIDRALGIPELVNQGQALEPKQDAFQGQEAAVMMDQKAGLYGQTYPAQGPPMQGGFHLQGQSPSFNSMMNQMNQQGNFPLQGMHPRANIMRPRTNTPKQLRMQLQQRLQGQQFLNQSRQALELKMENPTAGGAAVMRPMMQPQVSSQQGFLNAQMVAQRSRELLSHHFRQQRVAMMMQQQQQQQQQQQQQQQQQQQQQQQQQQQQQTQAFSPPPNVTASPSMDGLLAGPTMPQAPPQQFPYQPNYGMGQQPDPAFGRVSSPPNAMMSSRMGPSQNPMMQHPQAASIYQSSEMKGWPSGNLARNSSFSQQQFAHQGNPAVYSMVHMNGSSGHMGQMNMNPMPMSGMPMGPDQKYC
NR5A2 inv ag: LRH-1 (NR5A2) inverse agonists, primary screen, cell-based, luminescence, HEK293T, StAR-luciferase reporter; Nuclear receptor subfamily 5 group A member 2 (Homo sapiens), O00482; LRH-1 transfected, 24 h; inhibition, % at 3.6 µM; actives 0.13% (n = 360,000); AID 602396, 2012;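 active = inhibition above the mean inhibition of all tested compounds plus 3 SD, cut at about 73% in these data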;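 also: 0% = DMSO wells and 100% = reporter-only cells lacking LRH-1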
Gli-Sufu antag: Gli-Sufu pathway antagonists, primary screen, luciferase luminescence, Sufu-KO-LIGHT cells, uHTS; Sufu-KO-LIGHT fibroblasts, Gli luciferase reporter luminescence; AID 588413, 2011; inhibition, % at 5 µM; actives 0.74% (n = 340,000);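 active = inhibition above about 55%, limit read from the data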;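 also: 0% = DMSO-treated cells and 100% = wells with medium but no cells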
NCOA1 inh: SRC1 coactivator transcriptional activity inhibitors, primary screen, cell-based, luminescence. actives 0.12% (n = 360,000). inhibition, % at 3.6 µM. HEK293 GAL4-SRC1 luciferase reporter;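 active = inhibition above the campaign mean plus 3 SD, with each screening campaign given its own cutoff, cut at about 60% in these data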;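 also: 0% = DMSO treated cells and 100% = gossypol at 36 µM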
NR2F2 inh: NR2F2 transcriptional activity inhibitors, primary screen, cell-based, luciferase reporter, HEK293T, luminescence; HEK293T NGFI-A luciferase reporter; actives 0.7% (n = 370,000); inhibition, % at 8.6 µM;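 active = inhibition above a per-plate cutoff, mean inhibition of test wells between control levels plus 3 SD, cut at about 38% in these data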;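 also: cells cotransfected with COUP-TFII expression vector driving the NGFI-A reporter; 0% = median of COUP-TF2 test wells and 100% = reporter-only cells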
NCOA2 inhibitor: inhibition of GAL4-SRC2 driven luciferase reporter, primary screen, SRC2 inhibitor project, cell-based, luminescence. Nuclear receptor coactivator 2 (Homo sapiens), Q15596. HEK293 GAL4-SRC2 luciferase reporter. inhibition, % at 9 µM. actives 0.17% (n = 370,000). AID 651957, 2012;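 active = inhibition above the mean inhibition of all tested compounds plus 3 SD, set per campaign, cut at about 52% in these data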;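 also: 0% = DMSO treated cells and 100% = cells given Gossypol at 36 µM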
An asterisk follows results filed as active; / = no result given. Shown are actives, neighbours in structure and some others; about 1.3% of the full set was active somewhere.

SMILES	SRC3 inh	NR5A2 inv ag	Gli-Sufu antag	NCOA1 inh	NR2F2 inh	NCOA2 inhibitor
c1csc(C2=Nn3c(nnc3-c3ccncc3)SC2)c1	60	41	15	65*	29	43
CN1CCCCC(NC(=O)c2ccc(Cl)cc2Cl)C1=O (stereo not drawn)	/	/	/	/	2	-30
CNc1nc2cc([N+](=O)[O-])c([N+](=O)[O-])cc2nc1NC	46	7	84*	10	4	16
O=C1C=CC(=C(c2ccc(O)cc2)c2ccc(O)cc2)C=C1	53	81*	1	59	31	41
O=C(Nc1ccncc1)Nc1ccc(Cl)cc1	10	-7	-15	-16	-13	-5
CC1CCN(C(=O)C2CCN(C(=O)c3cc4sccc4n3Cc3ccc(F)cc3)CC2)CC1	-4	22	-1	10	4	1
O=C(NNC1CC(=O)N(c2ccc(Br)cc2)C1=O)c1cccs1 (stereo not drawn)	-10	-14	2	-7	-31	-10
COC(=O)[C@]12C[C@H](CC(=O)NCc3ccc(C)o3)C(=O)N(Cc3ccccc3)C1=C[C@H](C(C)C)O[C@@H]2C1CC1	/	/	/	/	-5	6
N=c1c2c(n(Cc3ccc(F)cc3)c3c1CCC3)CCC2	50	74*	47	36	36	16
O=C(Nc1nc(-c2ccccc2)cs1)c1ccc(N2CCOCC2)c([N+](=O)[O-])c1	76*	70	45	64*	/	/
C[C@H]1COC(=O)[C@H](NC(=O)OCC2c3ccccc3-c3ccccc32)C/C=C\C[C@H](CC(=O)N(CCO)Cc2ccccc2)C(=O)N1	-6	-7	38	-1	3	-1
COc1cccc(/C=C/C(=O)OCC(=O)N2CCCC2)c1OC	86*	-16	-1	-22	-39	4
Cc1ccc(Cn2cc(CN(C)S(=O)(=O)c3ccccc3Br)nn2)cc1	/	/	/	/	-2	-4
CCOC(=O)c1cccc(NC(=O)CN(C)S(=O)(=O)c2ccc(C)c(C)c2)c1	/	/	/	/	6	6
CCCCC(CC)CN=C(N)NC(N)=NCCCCCCN=C(N)NC(N)=NCC(CC)CCCC (stereo not drawn)	10	66	67*	-21	/	/
O=C1NC(=O)C(c2ccc(F)cc2)N1 (stereo not drawn)	89*	89*	29	90*	-9	6
CNc1ccc2ncc(-c3cccc(C(=O)N(C)C)c3)n2n1	58	14	/	69*	19	56*
COC(=O)CN1CCN(C(=O)c2csc(-c3ccccc3)n2)CC1	/	/	/	/	-11	-29
O=[N+]([O-])c1ccc(O)c(/C=N/Nc2ccccn2)c1	49	39	72*	27	-25	20
CC(=NNC(=S)N(Cc1ccccn1)Cc1ccccn1)c1cnccn1	4	-3	90*	-8	8	1
CCc1ccc(/C=C2\SC(=S)N(CCCC(=O)Nc3ccccn3)C2=O)cc1	14	-2	35	9	31	57*
COC(=O)[C@]12C[C@H](CC(=O)NCCC(C)C)C(=O)N(CCC3=CCCCC3)C1=C[C@H](COCc1ccccc1)O[C@@H]2C	/	/	/	/	-22	-8
O=C1C(Nc2ccccc2)=C(N2CCCCC2)C(=O)c2ccccc21	68*	93*	-15	29	6	1
CC(C)=CC(O)C/C(C)=C/COc1ccc2ccc(=O)oc2c1 (stereo not drawn)	63*	85*	3	46	18	-15
Nc1nonc1-n1nnc(C(=O)N/N=C/c2ccccc2)c1CSc1ccccc1	14	16	5	-16	-9	-8
SMILES	SRC3 inh	NR5A2 inv ag	Gli-Sufu antag	NCOA1 inh	NR2F2 inh	NCOA2 inhibitor
Oc1ccc2ccccc2c1/C=N/Nc1nnc(-c2ncc[nH]2)c2ccccc12	5	2	63*	2	-32	-15
CCCCC(=O)NC(c1ccc(C(C)C)cc1)c1ccc2cccnc2c1O (stereo not drawn)	68*	7	51	42	-5	25
COc1ccc(NC(=O)C(=O)NCC2CCCN2S(=O)(=O)c2ccc(C)cc2)cc1 (stereo not drawn)	26	32	69*	1	-56	16
O=[N+]([O-])c1cccc(-c2nc(NCc3ccccc3)c3ccccc3n2)c1	2	2	3	-9	-4	17
COc1cccc(CNc2nc3cc(-c4ccc(OC)c(OC)c4)sc3c(=O)n2C)c1	2	12	/	4	-7	-16
O=C(Nc1ccc(Cl)cc1)OCC12COCN1COC2	/	/	/	/	-11	-21
CN(C)c1cccc(/C=C2\CC3(OC(=O)c4ccco4)CCCN2C3)c1 (stereo not drawn)	/	/	/	/	-14	23
CCc1ccc(/C=C2\SC(=S)N(CCCC(=O)NC3=NCCS3)C2=O)cc1	13	2	/	11	21	55*
c1csc(CNc2ccc3c(c2)OCCO3)c1	52	53	43	54	64*	39
CC(C)(C)C(=O)CSc1nnc(SCc2cccc3ccccc23)s1	/	/	/	/	5	-10
O=C(Nc1ccc(Oc2ccccc2)cc1)C1CCN(c2c3c(nc4ncnn24)CCC3)CC1	13	10	70*	19	22	10
CC(C)/C=C1\CC/C(=C\c2cccnc2)C1=O	12	38	7	-6	2	-14
N#Cc1sc2nccc(Nc3ccccc3)c2c1N	64*	42	-10	72*	36	42
CC(C)(C)C(=O)/C(=C/c1ccc(Cl)cc1)n1cncn1	73*	65	-7	50	31	62*
Cc1cc(Oc2cccc3c2S(=O)(=O)N([C@H](C)c2ccccc2)C[C@@H](COCc2ccccc2)O3)cc(C)c1C	/	/	/	/	-9	-14
Cn1c(/C=C/c2ccc(Cl)cc2)c([N+](=O)[O-])c(=O)n(C)c1=O	62*	29	0	29	-6	29
O=C(c1ccccc1)n1ccc2ccc(-c3ccc4ccn(Cc5ccccc5)c4c3)cc21	/	/	/	/	-10	-21
Oc1c(C(c2ccccc2Cl)N2CCCC2)ccc2cccnc12 (stereo not drawn)	28	18	74*	19	-1	6
Cc1ccc(C)c(N=Nc2ccc(O)c3ncccc23)c1	-9	-2	67*	13	5	18
COc1cc(-c2nnc(-c3cc(-c4ccccc4)nc4ccccc34)o2)cc(OC)c1OC	2	9	15	-9	-5	94*
c1ccn2cc(-c3ccc4c(c3)OCCO4)nc2c1	-49	-74	-54	-65	6	0
CCCCOc1ccc(C(=O)NC2CCCCN(C(C)C)C2=O)cc1 (stereo not drawn)	/	/	/	/	13	3
COC(=O)C1CN(Cc2ccc(OC)cc2)CCS(=O)(=O)N1Cc1ccc(Cl)cc1 (stereo not drawn)	/	/	/	/	10	18
